# Assay outcomes deposited in PubChem by several laboratories.
# CYP2C19 inhib: blockers of cytochrome P450 2C19 activity – biochemical, luminescence, ADME assay, primary screen; P33261; CYP2C19 Supersomes, luciferin-H EGE luminescence, 30 min; inhibition, % at 5 µM; hit rate 21% among 96,000; AID 778, 2007;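 active = CYP2C19 inhibition above a set limit at 5 µM in the primary screen, cut at about 50% in these data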;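 note: plate controls were negative control wells for no effect and 2.5 mM tranylcypromine positive control for full effect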
# Target sequence (P33261 whole entry, looked up): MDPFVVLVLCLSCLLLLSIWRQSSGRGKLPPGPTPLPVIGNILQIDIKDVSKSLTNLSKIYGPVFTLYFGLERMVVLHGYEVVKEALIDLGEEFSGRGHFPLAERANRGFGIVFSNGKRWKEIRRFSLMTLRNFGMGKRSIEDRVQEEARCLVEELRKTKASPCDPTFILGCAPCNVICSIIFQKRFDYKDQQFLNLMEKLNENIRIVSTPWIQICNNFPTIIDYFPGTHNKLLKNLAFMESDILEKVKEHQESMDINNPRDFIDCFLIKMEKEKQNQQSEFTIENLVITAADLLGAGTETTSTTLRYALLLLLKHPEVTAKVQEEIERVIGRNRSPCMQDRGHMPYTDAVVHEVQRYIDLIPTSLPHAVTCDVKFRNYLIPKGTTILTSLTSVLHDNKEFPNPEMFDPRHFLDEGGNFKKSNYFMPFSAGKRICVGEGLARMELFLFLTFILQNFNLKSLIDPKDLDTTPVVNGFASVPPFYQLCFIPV
# CYP2C19 act: human CYP2C19 activators, primary screen, biochemical, luminescence; activation factor at 5 µM; Cytochrome P450 2C19 (Homo sapiens), P33261; 96,000 tested, under 10 active; recombinant CYP2C19, luciferin-H EGE luminescence; stronger effect = higher value; 0 = fully inhibited enzyme, 1 = untreated enzyme;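 active = activation factor of at least 2 at 5 µM in the primary screen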;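 note: 0 = wells with 2.5 mM tranylcypromine and 1 = vehicle-only wells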
# CYP2C9 inh: blockers of cytochrome P450 2C9 activity – biochemical, luminescence, ADME assay, primary screen. CYP2C9 Supersomes, luciferin-H conversion. hit rate 20% among 96,000. P11712. inhibition, % at 5 µM;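 active = blocking of liver enzyme CYP2C9 beyond about 50% at 5 µM, limit read from the data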
# PostGolgi ctrl: growth inhibition of yeast control strain, primary screen, counter-screen for post-Golgi transport modulator project. inhibition, % at 10 µM. efflux-deficient yeast background strain, growth absorbance A615, 16 h. hit rate 5% among 98,000. AID 738, 2007
# PostGolgi yeast: phenotypic screen on post-Golgi transport, primary screen; hit rate 0.9% among 98,000; inhibition, % at 10 µM; AID 739, 2007; post-Golgi transport phenotypic cell assay;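 note: yeast cells grown in 1536-well plates; yeast grown about 18 h at 30C before absorbance read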
# CYP2C9 activ: human CYP2C9 activators, primary screen, biochemical, luminescence; Cytochrome P450 2C9 (Homo sapiens), P11712; recombinant CYP2C9, luciferin-H conversion; stronger effect = higher value; factor 1 = untreated enzyme, 0 = blocked; activation factor at 5 µM; hit rate 1.4% among 96,000;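 active = activation factor of 2 or more for CYP2C9 at a 5 µM dose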;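 note: 0 = sulfaphenazole-blocked wells and 1 = vehicle-only wells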
# An asterisk follows results filed as active; . = not tested or not shown. The list is not random: actives were taken first. Their share in the collection is about 32%. Cut-off read from the data, not from the text of the source, unless noted: active = inhibition above about 30%; inactive = the rest.
SMILES,CYP2C19 inhib,CYP2C19 act,CYP2C9 inh,PostGolgi ctrl,PostGolgi yeast,CYP2C9 activ
O=C1CNC(=O)N1Cc1ccc(Br)cc1,37,0.6,17,7,3,0.8
Fc1cccc(NC(=S)Nc2ccc(Br)cc2)c1,82*,0.2,58*,23,1,0.4
COc1ccc(-c2nc3ccc(N4CCCC4)cc3c(=O)[nH]2)cc1OC,-5,1,4,13,6,1
Cc1cc(Nc2ccc(Cl)cc2)n(-c2ccccc2)n1,59*,0.4,70*,19,-2,0.3
O=C(Nc1ccc(N2C(=O)C3C4C=CC(C4)C3C2=O)cc1)Nc1cccnc1 (configuration not stated),5,0.9,60*,15,-4,0.4
CN=C1S/C(=C\c2ccc(N3CCOCC3)c(F)c2)C(=O)N1C,12,0.9,7,6,-12,0.9
Cc1cccc2cc(CN(CC3CCCO3)C(=O)NC3CCCCC3)c(=O)[nH]c12 (configuration not stated),8,0.9,17,12,11,0.8
COc1ccccc1CNS(=O)(=O)c1ccc2c(c1)oc(=O)n2C,98*,0,-188,9,2,2.9*
CCCC(=O)Nc1ccc(C(=O)N2CCCC2)cc1,-4,1,0,5,-7,1
O=C(NCCSc1c[nH]c2ccccc12)c1ccc(Br)o1,43,0.6,86*,18,0,0.1
COC(=O)c1ccnc(/C=N/O)c1,.,.,.,6,3,.
COC(=O)Cc1n[nH]c(=O)c2ccccc12,-4,1,7,15,0,0.9
CCC(=O)Nc1ccc(F)c(Cl)c1,5,1,-6,-1,6,1.1
Cc1ccc2cc(C#N)c(SCC(=O)Nc3ccc4sc(C)nc4c3)nc2c1,8,0.9,15,-1,-3,0.8
CC(C)c1ccc(NC2(C#N)C(=O)Nc3ccccc32)cc1 (configuration not stated),34,0.7,-75,7,-7,1.7
CN1CCN(C2=C(Cl)C(=O)N(c3ccc(Cl)cc3)C2=O)CC1,88*,0.1,56*,31*,1,0.4
CC1(C)C(=O)OC(c2cccs2)C(C)(C)C1=O (configuration not stated),71*,0.3,5,-4,6,1
O=C(CCN1C(=O)c2ccccc2C1=O)N1CCN(C(=O)c2ccccc2)CC1,8,0.9,20,2,4,0.8
Cc1nc(S(=O)(=O)N(C)Cc2ccccc2)c(C#N)c(C)c1Cl,10,0.9,34,3,4,0.7
CCOC(=O)c1ccccc1NC(=O)c1cc(S(=O)(=O)N2CCOCC2)ccc1F,45,0.5,59*,15,-4,0.4
COc1ccc(N(C(=O)C2CCCCC2)C2C=CS(=O)(=O)C2)c(OC)c1 (configuration not stated),21,0.8,15,-2,-2,0.8
O=C(NN1C(=O)/C(=C/c2cccnc2)SC1=S)C(c1ccccc1)c1ccccc1,38,0.6,82*,25,29,0.2
CC(=O)CCc1c(C)[nH]c2ccccc2c1=O,-7,1.1,-117,-2,8,2.2*
NC(=S)Nc1cccc2cccnc12,17,0.8,-7,35*,11,1.1
CC(C)CNC(=S)NC1CC2CCC(C1)N2Cc1ccccc1 (configuration not stated),.,.,.,-4,-1,.
SMILES,CYP2C19 inhib,CYP2C19 act,CYP2C9 inh,PostGolgi ctrl,PostGolgi yeast,CYP2C9 activ
COC(=O)C1=C(C)Nc2nnnn2C1c1cccs1 (configuration not stated),12,0.9,34,5,29,0.7
CCOC(=O)N1CCN(S(=O)(=O)c2ccc(OCC)cc2)CC1,76*,0.2,35,10,8,0.6
CCCCC(=O)Nc1ccc(C(=O)N2CCCC(C(=O)OCC)C2)cc1 (configuration not stated),92*,0.1,-1,8,-1,1
CS(=O)(=O)N(CC(=O)N1CCCC1)c1cccc(Cl)c1Cl,15,0.9,2,3,-4,1
COc1cccc(-c2nc(-c3ccc(NC(=O)c4cccs4)cc3)no2)c1,13,0.9,18,10,10,0.8
O=C(OCC(=O)c1c[nH]c2ccccc12)c1ccco1,24,0.8,3,5,0,1
COCCCn1cnc2c(c1=O)c1nc3ccccc3nc1n2CCc1ccccc1,40,0.6,58*,9,16,0.4
O=C(O)CSc1nnc(Cc2ccccc2)n1Cc1ccccc1,11,0.9,4,20,-2,1
Clc1ccc(-c2nnc(SCc3ccon3)o2)c(Cl)c1,97*,0,62*,12,-11,0.4
COC(=O)c1ccc(CSc2nc3sc4c(c3c(=O)n2C)CCCC4)o1,84*,0.2,94*,26,0,0.1
CCN(CC)S(=O)(=O)c1ccc(NC(=O)C(C)N(c2ccc(OC)cc2)S(C)(=O)=O)cc1 (configuration not stated),7,0.9,56*,10,-5,0.4
Cc1ccc(Nc2nnc(SCC(=O)Nc3ccc(S(=O)(=O)N4CCOCC4)cc3)s2)cc1,-20,1.2,74*,16,-4,0.3
S=C1NC2=C(C(c3ccc(Br)cc3)N1)N1CCC2CC1 (configuration not stated),12,0.9,2,3,16,1
Cc1cc(C)nc(SCc2nnc(SCC(=O)Nc3ccccc3C)n2Cc2ccco2)n1,62*,0.4,70*,1,-20,0.3
CC(=O)N1CCc2cc(S(=O)(=O)NCCC(=O)N3CCN(c4ccccn4)CC3)ccc21,-1,1,20,35*,10,0.8
CCCC(=O)Nc1cccc(NC(=O)CN2CCN(c3ccccc3OC)CC2)c1,88*,0.1,77*,4,-2,0.2
CCCn1c(CN2CCN(C)CC2)nc2ccccc21,27,0.7,1,4,-5,1
CCn1c(SCC(=O)Nc2ccccc2C)nnc1-c1ccccc1O,57*,0.4,51*,11,-1,0.5
O=C(Nc1sc2c(c1C(=O)O)CCC2)c1ccco1,62*,0.4,53*,4,-1,0.5
CC(NC(=O)C(c1ccccc1)c1ccccc1)C(=O)O (configuration not stated),-6,1.1,11,14,-1,0.9
COc1cccc(-c2cc(C(=O)Nc3nc4ccccc4s3)c3ccccc3n2)c1,22,0.8,51*,24,8,0.5
O=C(c1ccccc1Cl)N1CCCC(c2nc3c(nnn3Cc3ccccc3)c(=O)[nH]2)C1 (configuration not stated),12,0.9,84*,4,13,0.2
CCn1c(SCC(=O)Nc2ccccc2N2CCOCC2)nnc1-c1ccccc1O,17,0.8,49,11,-11,0.5
Cc1[nH]c2ccccc2c1C(=O)CN1CCC(C(N)=O)(N2CCCCC2)CC1,-13,1.1,16,-7,16,0.8
CCNc1nc(NC(C)C)nc(OCC)n1,2,1,12,-6,15,0.9
